Measured values: PubChem BioAssay (NCATS)
“And” between values parts separate entries of the source, which are not always exact repeats. Identical values can stand only once. Results filed as inconclusive are left out. More than one record can exist for a structure, and the calls need not agree. The source made the active and inactive calls. Calls follow the shape of the dose curve; as a rule, active = well fitted curve in the direction sought with a large enough effect; inconclusive = small, poorly fitted or top-dose-only effect, or another doubt; inactive = no such curve, though single readings can be large; an effect the other way counts as inactive or inconclusive.

Legend:
[1] = Viability qHTS for spleen associated tyrosine kinase inhibitor (SYKi) naive MV4-11 cells (AID 1963823); also: nearly all actives have a fitted effect of over 40% in size
In short: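 Compounds were dispensed acoustically onto plates, MV4-11 cells (SYKi-naive) added at 500 per well, and plates incubated 72 hr at 37 C. CellTiter-Glo was added and luminescence measured after 10 min.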

[2] = Viability qHTS for spleen associated tyrosine kinase inhibitor (SYKi) drug resistant MV4-11 cells (AID 1963824); also: nearly all actives have a fitted effect of over 35% in size
In short: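 SYK inhibitor-resistant MV4-11 AML cells, 500 per well, added to predispensed compounds and incubated 72 hr at 37 C, 5% CO2. Viability measured by CellTiter-Glo luminescence after 10 min at room temperature.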

[3] = Quantitative highthroughput screen to assess conditional lethalithy of NOMO1 cells grown in RPMI1640 with untreated serum (RPMI+s) (AID 1963876); also: nearly all actives have a fitted effect of over 35% in size;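 as to Viability: 100% = DMSO wells and 0% = empty wells without cells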
In short: (§1)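 Each medium arm—HPLM with 10% dialyzed FBS, or RPMI1640 with 5 mM glucose and 10% untreated or dialyzed FBS—was screened against an 11-point, 3-fold compound titration for 48 h at 37 °C, with CellTiter-Glo luminescence as endpoint.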

[4] = Quantitative highthroughput screen to assess conditional lethalithy of NOMO1 cells grown in Human Plasma-Like Medium with dialyzed fetal bovine serum (HPLM+ds) (AID 1963878); also: nearly all actives have a fitted effect of over 35% in size;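 as to Viability: 100% = DMSO wells and 0% = empty wells on each plate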
In short: as §1

[5] = Quantitative highthroughput screen to assess conditional lethalithy of P12 Ichikawa cells grown in Human Plasma-Like Medium with dialyzed fetal bovine serum (HPLM+ds) (AID 1963879); settings: Potency: viability; also: nearly all actives have a fitted effect of over 35% in size; as to Viability: series mostly up to about 46 µM
In short: as §1

[6] = Quantitative highthroughput screen to assess conditional lethalithy of P12 Ichikawa cells grown in RPMI1640 with dialyzed fetal bovine serum (RPMI+ds) (AID 1963880); settings: Potency: P12-Ichikawa viability; also: nearly all actives have a fitted effect of over 35% in size;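 as to Viability: 100% = DMSO wells and 0% = empty wells on each plate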
In short: as §1

[7] = Quantitative highthroughput screen to assess conditional lethalithy of P12 Ichikawa cells grown in RPMI1640 with untreated serum (RPMI+s) (AID 1963881); settings: Potency: viability; also: nearly all actives have a fitted effect of over 35% in size;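 as to Viability: series mostly up to about 46 µM; 100% = DMSO wells and 0% = empty wells without cells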
In short: as §1

[8] = Quantitative highthroughput screen to assess conditional lethalithy of SEM cells grown in Human Plasma-Like Medium with dialyzed fetal bovine serum (HPLM+ds) (AID 1963882); also: nearly all actives have a fitted effect of over 35% in size; as to Viability: series mostly up to about 46 µM
In short: as §1

[9] = Quantitative highthroughput screen to assess conditional lethalithy of SEM cells grown in RPMI1640 with unreated serum (RPMI+s) (AID 1963883); also: nearly all actives have a fitted effect of over 35% in size;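 as to Viability: 100% = DMSO wells and 0% = empty wells without cells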
In short: as §1

[10] = Quantitative highthroughput screen to assess conditional lethalithy of SEM cells grown in RPMI1640 with dialyzed fetal bovine serum (RPMI+ds) (AID 1963884); also: nearly all actives have a fitted effect of over 35% in size;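 as to Viability: series mostly up to about 46 µM; 100% = DMSO control wells and 0% = empty wells without cells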
In short: as §1

[11] = Cellular viability qHTS for adrenocortical cancer (ACC) cell line SW-13 (AID 1963989); settings: SW-13 ACC cells viability, CellTiter-Glo, 48 h; activity (max response): stronger effect = lower value; also: nearly all actives have a fitted effect of over 65% in size;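 as to activity (max response): cells grown in serum-free medium with ITS supplement; % is scaled to controls: 0 for no effect and ±100 for the full control effect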
In short: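 Viability was read as CellTiter-Glo luminescence after 48 h compound treatment (up to 46 uM final) of SW-13 cells grown serum-free; titration curves were fit with a four-parameter logistic model to give IC50 and efficacy.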

[12] = Cellular viability qHTS for adrenocortical cancer (ACC) cell line NCI-H295R (AID 1963990); also: nearly all actives have a fitted effect of over 60% in size
In short: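 CellTiter-Glo ATP luminescence, read 48 h after compound addition, measured viability of NCI-H295R adrenocortical cells grown serum-free with ITS. Final concentrations spanned up to 46 uM. Data normalized to DMSO and doxorubicin, fitted for IC50 and maximal response.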

[13] = Quantitative highthroughput screen to assess conditional lethalithy of NOMO1 cells grown in RPMI1640 with dialyzed fetal bovine serum (RPMI+ds) (AID 1963877); also: nearly all actives have a fitted effect of over 30% in size;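 as to Viability: series mostly up to about 46 µM; 100% = DMSO control wells and 0% = empty wells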
In short: as §1
Potency is read from the fitted curve at half-maximal effect.

CCCCNc1cc(C(=O)O)cc(S(N)(=O)=O)c1Oc1ccccc1
inactive: Potency [1] | Potency [2] | Potency [3] | Potency [4] | Potency [5] | Potency [6] | Potency [7] | Potency [8] | Potency [9] | Potency [10] | activity (max response) [11] 16.2% and -1.57% | Potency [12]

CNC(=O)c1ccc(Nc2ncc(C(F)(F)F)c(NCc3nccnc3N(C)S(C)(=O)=O)n2)cc1
inactive: Potency [3] | Potency [13] | Potency [5] | Potency [7]
active: Potency [1] 130 nM and 332 nM | Potency [2] 291 nM and 525 nM | Potency [8] 1.48 µM | Potency [9] 1.05 µM | Potency [10] 0.933 µM | Potency [12] 7.94 µM

COc1ccc(C(=O)CC(=O)c2ccc(C(C)(C)C)cc2)cc1
inactive and 14.8 µM (active): Potency [1]
inactive and 16.6 µM (active): Potency [2]
inactive: Potency [3] | Potency [4] | Potency [5] | Potency [6] | Potency [7] | Potency [8] | Potency [9] | Potency [10] | activity (max response) [11] 8.41% and -10.7% | Potency [12]

COc1ccc2cccc(CCNC(C)=O)c2c1
inactive: Potency [1] | Potency [2] | Potency [3] | Potency [13] | Potency [5] | Potency [7] | activity (max response) [11] 13%

NC(=O)c1cccc2[nH]c(-c3ccc([C@H]4CCCN4)cc3F)nc12
active: Potency [1] 20.6 µM | Potency [2] 16.6 µM | Potency [13] 18.7 µM | Potency [9] 3.72 µM | Potency [10] 2.64 µM | Potency [12] 8.91 µM
inactive: Potency [3] | activity (max response) [11] -3%

CCc1ccc(OCc2ccccc2C(=O)Nc2ccc3nc(C)cc(N)c3c2)cc1
active: Potency [1] 1.66 µM | Potency [2] 2.09 µM | Potency [3] 9.35 µM | Potency [4] 3.32 µM | Potency [5] 9.35 µM | Potency [6] 14.8 µM | Potency [7] 13.2 µM | Potency [8] 3.72 µM | Potency [9] 10.5 µM | Potency [10] 10.5 µM | Potency [11] 5.01 µM | Potency [12] 5.62 µM

O=C(O)CCCc1c[nH]c2ccccc12
inactive: Potency [1] | Potency [2] | Potency [3] | Potency [4] | Potency [5] | Potency [6] | Potency [7] | Potency [8] | Potency [9] | Potency [10] | activity (max response) [11] 1.46% | Potency [12]

Cn1c(=O)c(-c2c(Cl)cccc2Cl)cc2cnc(Nc3cccc(C(=O)O)c3)nc21
active: Potency [1] 0.662 µM | Potency [2] 0.259 µM | Potency [9] 14.8 µM
inactive: Potency [3] | Potency [13] | Potency [7] | activity (max response) [11] -0.886% | Potency [12]

COc1cc(C(C)C)c2c(c1)S(=O)(=O)N(COc1cc(=O)n3cccc(OCCN4CCCCC4)c3n1)C2=O
active: Potency [1] 20.9 µM | Potency [2] 11.8 µM
inactive: Potency [3] | Potency [13] | Potency [5] | Potency [7] | Potency [8] | Potency [9] | Potency [10]

CC(C)c1cnn2c(NCc3ccccc3)cc(NCCCCCCN)nc12
active: Potency [1] 16.6 µM | Potency [2] 14.8 µM | Potency [12] 25.1 µM
inactive: Potency [3] | Potency [13] | Potency [6] | Potency [7] | Potency [8] | Potency [9] | Potency [10]

OC(CCN1CCCCC1)(c1ccccc1)C1CC2C=CC1C2 (stereo not drawn)
inactive and 16.6 µM (active): Potency [2]
inactive: Potency [1] | Potency [3] | Potency [13] | Potency [5] | Potency [7] | Potency [8] | Potency [9] | Potency [10] | activity (max response) [11] -4.13% and -26% | Potency [12]

CC1(C)CC(=O)c2c(C(F)(F)F)nn(-c3ccc(C(N)=O)c(NC4CCC(O)CC4)c3)c2C1 (stereo not drawn)
active: Potency [1] 0.0209 µM | Potency [2] 0.0332 µM | Potency [3] 0.209 µM | Potency [4] 0.235 µM | Potency [5] 0.235 µM | Potency [6] 0.148 µM | Potency [7] 0.148 µM | Potency [8] 0.148 µM | Potency [9] 0.148 µM | Potency [10] 0.148 µM | Potency [11] 0.224 µM | Potency [12] 0.447 µM
